Screening results as filed in PubChem BioAssay.
The list is not random: actives were taken first. Their share in the collection is about 11%.
Pf growth 48h: inhibits P. falciparum growth in the first generation, 48 h; hit rate 5.9% among 310,000; Potency, µM (titrated, usually from 28.7 µM), actives largely listed as inhibitors; AID 504832; P. falciparum luciferase growth in erythrocytes, 48 h
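First compound was added to culture medium, then infected red cells at 0.1% parasitemia and 2% hematocrit (final). After incubation at 37 C under 5% CO2, luciferase detection reagent was dispensed and light output recorded.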
Pf growth 96h: P. falciparum growth inhibition at 96 hour, primary screen for plastid delayed-death inhibitors; AID 504834; hit rate 6.9% among 320,000; P. falciparum luciferase reporter growth, 96 h; Potency, µM (doses to about 28.7 µM), hits mostly inhibitors
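Readout is luminescence from an integrated firefly luciferase in P. falciparum. Red cells, 2% hematocrit and 0.05% parasitemia final, were cultured with compound through two parasite generations (96 hours) at 37 C, 5% CO2.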
AMA1-RON2 inh: disrupts binding of P. falciparum AMA1 to RON2; AlphaScreen AMA1-biotinylated RON2 peptide binding; Potency, µM (titrated, usually from 58.2 µM), usual class: inhibitors; hit rate 0.2% among 360,000; AID 720542; also: nearly all actives have a fitted effect of over 45% in size
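AMA1 (3D7) with his tag at 25 nM final met compounds first, then biotinylated RON2 peptide at 25 nM; detection used donor plus acceptor beads, 10 µg/mL apiece, read by AlphaScreen after 30 min at room temperature.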
HCV inh: HCV inhibition; Huh7.5.1 HCVcc-Cre infection, luciferase reporter, 44 h; Potency, µM (titrated, usually from 41.8 µM), most hits filed as inhibitors; hit rate 3.4% among 340,000
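1,000 cells/well; 4 h culture; + compound; + HCVcc-Cre (~0.5 moi); 44 h; luciferase substrate, RT 15 min; read 15 sec.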
HCV confirm: HCV inhibition, cherry-pick confirmation; shares compounds with HCV inh; HCVcc-Cre infectious virus cell assay, luciferase, inhibition; Potency, µM (series often up to 41.8 µM), usual class: inhibitors; hit rate 78% among 640; also: nearly all actives have a fitted effect of over 80% in size
HCV cytotox: toxic to HCV host cells, flagging false HCV inhibitors; hit rate 22% among 640; AID 720576; shares compounds with HCV inh; HCV host cell line cytotoxicity counterscreen; Potency, µM (series often up to 41.8 µM), most hits filed as inhibitors;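 also: 44 h compound exposure; nearly all actives have a fitted effect of over 55% in size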
A number is an active result; n = inactive; u = inconclusive; x = no result given; [ ] = another dose, or the depositor's remark. Calls follow the shape of the dose curve; as a rule, active = well fitted curve in the direction sought with a large enough effect; inconclusive = small, poorly fitted or top-dose-only effect, or another doubt; inactive = no such curve, though single readings can be large; an effect the other way counts as inactive or inconclusive.

SMILES	Pf growth 48h	Pf growth 96h	AMA1-RON2 inh	HCV inh	HCV confirm	HCV cytotox
COc1ccc(N(CC(=O)NCc2ccccc2Cl)S(=O)(=O)c2c(C)noc2C)cc1	u	u	n	u	x	x
Cc1cc(C)nc(OC(C(=O)O)C(OCC(C)C)(c2ccccc2)c2ccccc2)n1 (stereo unspecified)	n	n	n	n	x	x
c1ccc(Cc2nc3ccccc3n2Cc2ccccc2)cc1	u	u	n	u	x	x
COc1ccc(N2CCN(c3cc(C(=O)NC4CCCCC4)ncn3)CC2)cc1OC	x	x	n	x	x	x
COC(=O)c1c(C(=O)OC)c2cccc3cc(-c4ccccc4)c4ccc1c4n32	x	u	u	1.78µM	5.6µM	u
CN(C)CC/C=C1/c2ccc(F)cc2Sc2ccc(Cl)cc21	x	x	u	8.91µM	14.1µM	n
COc1ccc(OC)c(NC(=O)Cc2csc(NC(=O)Nc3ccccc3OC)n2)c1	u	n	n	8.91µM	9.95µM	n
Cn1c(SCC(=O)Nc2ccccc2F)nc2c(c1=O)SCC2	u	n	n	6.31µM	22.3µM	n
COC(=O)C1=C(c2ccc(-c3ccccc3)c(F)c2)C[C@@H]2CC[C@H]1N2C(=O)N1CCOCC1	u	u	n	3.55µM	7.91µM	7.05µM
O=C(c1ccc(C(F)(F)F)cc1)C1CCCN(C(=O)CN2CCCC2=O)C1 (stereo unspecified)	n	n	n	n	x	x
COc1ccc2c(CN3CCCCC3)cc(=O)oc2c1	x	x	n	x	x	x
CC1CCN(CCCCOc2ccccc2-c2ccccc2)CC1	10.4µM	n	n	u	19.9µM	n
C(=C\n1nnc2ccccc21)/c1ccc[nH]1	n	n	u	n	x	x
CCOC(=O)c1c(C)nc2c3ccccc3ccn12	n	n	n	7.08µM	n	n
CCN(C[C@H]1N[C@@](Cc2ccccc2)(C(=O)OC)[C@H]2C(=O)N(Cc3ccccc3)C(=O)[C@@H]12)S(=O)(=O)c1ccc(C(F)(F)F)cc1	x	x	n	7.08µM	u	n
Cc1ccc(S(=O)(=O)N(C)C)cc1-n1c(SCC(=O)Nc2ccc(F)cc2Cl)nc2ccccc2c1=O	13.1µM	u	n[11.6 µM]	1.26µM	14.1µM	n
O=c1oc(C2(O)CCCCC2)cc2ccc(-c3ccc4[nH]ccc4c3)cc12	x	x	n	1.12µM	u	n
O=C(CN(c1ccc(F)cc1)S(=O)(=O)c1ccc2c(c1)OCCO2)Nc1ccccc1	x	u	n	n	x	x
CCn1c(SC)nnc1-c1sc2cc(Cl)ccc2c1Cl	u	x	n	5.62µM	n	n
Cc1ccc(CNC(=O)c2ccc(N3CCC4(CC3)CC(c3cccc(Br)c3)=NO4)c(NC(=O)c3cccc(C)c3)c2)cc1	u	n	n	n	x	x
O=C(O)c1ccc2[nH]cc(CCCCN3CC=C(c4ccccc4)CC3)c2c1	n	n	x	x	x	x
CCc1ccc2oc(=O)cc(CN3CCN(CCO)CC3)c2c1	n	n	n	n	x	x
Cc1ccccc1NC(=O)CSc1nc2ccccc2c(=O)n1C	n	n	n	3.16µM	8.87µM	14.1µM
COc1ccc(NC(=O)c2ccccc2NC(=O)C2CCCCC2C(=O)O)cc1 (stereo unspecified)	x	x	n	n	x	x
CCC(=O)Nc1cc2c(cc1C(=O)CC)OCCO2	x	n	n	5.62µM	12.5µM	n
SMILES	Pf growth 48h	Pf growth 96h	AMA1-RON2 inh	HCV inh	HCV confirm	HCV cytotox
CN[C@H]1C[C@H]2c3cc(N4CCN(C)CC4)ccc3CCN2C(=O)[C@H]1[C@H](C)O	x	x	n	x	x	x
Cc1cccc(NC(=O)c2sc3nc(N)c(C#N)cc3c2N)c1	u	u	n[11.6 µM]	n	x	x
CC(=O)Nc1ccc(OS(=O)(=O)c2c(C)cc(C)cc2C)cc1	n	n	n	n	x	x
O=C(Nc1ccc(F)cc1F)N1CCCN(c2ccc(C(F)(F)F)cn2)CC1	n	n	n	5.01µM	5.6µM	7.91µM
CNC(=S)Nc1ccc(N2CCN(c3ccc(C(F)(F)F)cn3)CC2)nc1	u	n	n	2.51µM	4.99µM	u
Cc1ccc(S(=O)(=O)N(C)C)cc1NC(=O)CSc1nc2ccccc2c(=O)n1CC1CCCO1 (stereo unspecified)	u	u	n	u	x	x
O=C1NC(=Nc2ccccc2)S/C1=C/c1cccs1	n	n	n	n	x	x
COc1ccc2c(c1OC)C(=O)N1C2SC[C@H]1C(=O)NC1CC1 (stereo partly specified)	n	n	n	1µM	n	n
Cc1nc(-c2ccc(C(=O)Nc3ccc(F)cc3)cc2)cs1	n	n	n	u	x	x
